From the supplement of paper PMC9262897, “Low-cost anti-mycobacterial drug discovery using engineered E. coli” (Nature Communications, 2022)
Structures can show the parent of a compound that is named as a salt. ± gives the standard deviation of the averaged measurements.

How the values were obtained:
Test in all cases: growth (OD600 after 10 h); higher = more growth (less inhibition)
[1] = test system: E. coli TESEC Alr+ wild-type control; conditions: compound 0.1 mM; raw OD600 reference: median of DMSO wells 0.241, cell-free background 0.041
Experimental: (§1)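 TESEC Mtb Alr E. coli, or the Alr+ wild-type control, in 384-well plates with Prestwick library compounds at 0.1 mM and 1% DMSO, across arabinose induction levels of 1E3 to 1E7 nM. Growth is read as OD600 after 10 h at 37 °C in triplicate biological replicates.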

E. coli TESEC Mtb Alr [2] = conditions: compound 0.1 mM
Experimental: as §1

E. coli TESEC Mtb Asd = conditions: compound 0.1 mM
Experimental: (§2)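 TESEC E. coli strains in which the native enzyme is deleted and replaced by arabinose-inducible Mtb Asd, DapB, CysH or TrpD, each grown in its selective medium. Strains were screened against the Prestwick library at 0.1 mM and 1% DMSO in 384-well format at low and high arabinose induction. Growth is read as OD600 after 10 h in triplicate.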

E. coli TESEC Mtb DapB = conditions: compound 0.1 mM
Experimental: as §2

E. coli TESEC Mtb Alr [3] = conditions: compound 0.1 mM; remark: listed apart in the source
Experimental: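 TESEC Mtb Alr E. coli (ΔaraC ΔtolC ΔentC Δalr ΔdadX, arabinose-inducible Mtb Alr) or the Alr+ wild-type control strain, grown in defined M9-fructose medium without D-alanine in 96-well plates with Prestwick library compounds at 0.1 mM and 1% DMSO. Low Alr induction is 0.1 µM arabinose and high induction is 10 mM arabinose.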

[4] = arabinose 1000 nM, raw OD600 reference: median of DMSO wells 0.294, cell-free background 0.041
[5] = arabinose 10000 nM, raw OD600 reference: median of DMSO wells 0.264, cell-free background 0.041
[6] = arabinose 100000 nM, raw OD600 reference: median of DMSO wells 0.201, cell-free background 0.041
[7] = arabinose 1000000 nM, raw OD600 reference: median of DMSO wells 0.193, cell-free background 0.041
[8] = arabinose 10000000 nM, raw OD600 reference: median of DMSO wells 0.146, cell-free background 0.041
[9] = arabinose induction (level): High, raw OD600 reference: median of DMSO wells 0.331, cell-free background 0.041
[10] = arabinose induction (level): Low, raw OD600 reference: median of DMSO wells 0.417, cell-free background 0.041
[11] = arabinose induction (level): High, raw OD600 reference: median of DMSO wells […], cell-free background 0.041
[12] = arabinose induction (level): Low, raw OD600 reference: median of DMSO wells 0.227, cell-free background 0.041
[13] = arabinose 100 nM, raw OD600 reference: median of DMSO wells 0.413, cell-free background 0.052
[14] = arabinose 10000000 nM, raw OD600 reference: median of DMSO wells […], cell-free background 0.052

| Compound | growth [1] | growth (E. coli TESEC Mtb Alr [2]; [4]) | growth (E. coli TESEC Mtb Alr [2]; [5]) | growth (E. coli TESEC Mtb Alr [2]; [6]) | growth (E. coli TESEC Mtb Alr [2]; [7]) | growth (E. coli TESEC Mtb Alr [2]; [8]) | growth (E. coli TESEC Mtb Asd; [9]) | growth (E. coli TESEC Mtb Asd; [10]) | growth (E. coli TESEC Mtb DapB; [11]) | growth (E. coli TESEC Mtb DapB; [12]) | growth (E. coli TESEC Mtb Alr [3]; [13]) | growth (E. coli TESEC Mtb Alr [3]; [14]) |
| --- | --- | --- | --- | --- | --- | --- | --- | --- | --- | --- | --- | --- |
| N#Cc1cc(NC(=O)C(=O)O)c(Cl)c(NC(=O)C(=O)O)c1 [Lodoxamide] | 0.264 ± 0.0031 | 0.315 ± 0.006 | 0.2862 ± 0.0018 | 0.173 ± 0.0062 | 0.205 ± 0.013 | 0.134 ± 0.0054 | 0.228 ± 0.029 | 0.366 ± 0.035 | 0.222 ± 0.018 | 0.235 ± 0.03 | 0.404 ± 0.014 | 0.348 ± 0.024 |
| COc1ccccc1OCCNCC(O)COc1cccc2[nH]c3ccccc3c12 (configuration not stated) [Carvedilol] | 0.0443 ± 0.0033 | 0.0415 ± 0.00062 | 0.046 ± 0.0023 | 0.0419 ± 0.00047 | 0.04137 ± 0.0004 | 0.0456 ± 0.0015 | 0.0533 ± 0.004 | 0.0496 ± 0.0017 | 0.0942 ± 0.026 | 0.06 ± 0.004 | 0.4106 ± 0.0016 | 0.0825 ± 0.025 |
| C[C@@H](c1ncncc1F)[C@](O)(Cn1cncn1)c1ccc(F)cc1F [Voriconazole] | 0.214 ± 0.013 | 0.267 ± 0.0077 | 0.252 ± 0.003 | 0.196 ± 0.038 | 0.154 ± 0.0053 | 0.147 ± 0.008 | 0.315 ± 0.062 | 0.285 ± 0.035 | 0.169 ± 0.015 | 0.201 ± 0.013 | 0.412 ± 0.011 | 0.318 ± 0.012 |
| C=C1/C(=C\C=C2/CCC[C@]3(C)[C@@H]([C@H](C)/C=C/[C@@H](O)C4CC4)CC[C@@H]23)C[C@@H](O)C[C@@H]1O [Calcipotriene] | 0.0539 ± 0.0078 | 0.0502 ± 0.0045 | 0.0544 ± 0.0042 | 0.0504 ± 0.0018 | 0.0524 ± 0.0013 | 0.056 ± 0.0013 | 0.0646 ± 0.0023 | 0.0613 ± 0.0049 | 0.158 ± 0.078 | 0.0652 ± 0.0025 | 0.234 ± 0.12 | 0.0671 ± 0.0016 |
| c1ccc(CNc2ncnc3nc[nH]c23)cc1 [Aminopurine, 6-benzyl] | 0.208 ± 0.0066 | 0.243 ± 0.0086 | 0.262 ± 0.006 | 0.19 ± 0.014 | 0.166 ± 0.0054 | 0.149 ± 0.013 | 0.279 ± 0.014 | 0.339 ± 0.072 | 0.169 ± 0.0055 | 0.197 ± 0.022 | 0.416 ± 0.0048 | 0.361 ± 0.0061 |
| Fc1ccc([C@@H]2CCNC[C@H]2COc2ccc3c(c2)OCO3)cc1 [Paroxetine Hydrochloride] | 0.178 ± 0.0068 | 0.172 ± 0.01 | 0.2021 ± 0.0013 | 0.129 ± 0.0033 | 0.05573 ± 0.00035 | 0.0552 ± 0.0014 | 0.133 ± 0.0029 | 0.176 ± 0.0037 | 0.172 ± 0.027 | 0.178 ± 0.0082 | 0.384 ± 0.0066 | 0.134 ± 0.073 |
| Cc1ccc(Cl)c(Nc2ccccc2C(=O)O)c1Cl [Meclofenamic acid sodium salt monohydrate] | 0.0491 ± 0.00067 | 0.0555 ± 0.0013 | 0.0424 ± 0.00044 | 0.0566 ± 0.00087 | 0.04353 ± 0.00038 | 0.0628 ± 0.001 | 0.0702 ± 0.014 | 0.0796 ± 0.0032 | 0.118 ± 0.021 | 0.123 ± 0.016 | 0.0708 ± 0.027 | 0.0591 ± 0.0032 |
| Cc1cccc(N(C)C(=S)Oc2ccc3ccccc3c2)c1 [Tolnaftate] | 0.255 ± 0.019 | 0.272 ± 0.02 | 0.268 ± 0.012 | 0.165 ± 0.016 | 0.11 ± 0.011 | 0.163 ± 0.0066 | 0.281 ± 0.07 | 0.246 ± 0.047 | 0.174 ± 0.012 | 0.243 ± 0.029 | 0.384 ± 0.015 | 0.264 ± 0.064 |
| O=C(O[C@@H]1C[C@@H]2C[C@H]3C[C@H](C1)N2CC3=O)c1c[nH]c2ccccc12 [Dolasetron mesilate] | 0.204 ± 0.0058 | 0.25 ± 0.0086 | 0.238 ± 0.0033 | 0.137 ± 0.0054 | 0.0823 ± 0.0017 | 0.114 ± 0.0051 | 0.226 ± 0.044 | 0.482 ± 0.053 | 0.192 ± 0.019 | 0.217 ± 0.016 | 0.405 ± 0.016 | 0.23 ± 0.036 |
| COc1cc(Cc2cnc(N)nc2N)cc(OC)c1OC [Trimethoprim] | 0.0601 ± 0.0005 | 0.04863 ± 0.00047 | 0.0442 ± 0.00076 | 0.04953 ± 0.00035 | 0.04553 ± 0.0004 | 0.0534 ± 0.00081 | 0.0958 ± 0.044 | 0.0867 ± 0.014 | 0.0742 ± 0.0018 | 0.0572 ± 0.0041 | 0.0922 ± 0.026 | 0.0701 ± 0.0035 |
| COCCCOc1ccnc(C[S+]([O-])c2nc3ccccc3[nH]2)c1C (configuration not stated) [Rabeprazole Sodium salt] | 0.186 ± 0.0019 | 0.213 ± 0.023 | 0.262 ± 0.011 | 0.135 ± 0.0037 | 0.0782 ± 0.0026 | 0.1339 ± 0.0007 | 0.423 ± 0.028 | 0.371 ± 0.01 | 0.176 ± 0.021 | 0.207 ± 0.0085 | 0.357 ± 0.011 | 0.152 ± 0.035 |
| CCCCOc1ccc(C(=O)CCN2CCCCC2)cc1 [Dyclonine hydrochloride] | 0.208 ± 0.004 | 0.278 ± 0.0053 | 0.252 ± 0.0069 | 0.183 ± 0.0081 | 0.143 ± 0.0049 | 0.144 ± 0.0069 | 0.269 ± 0.064 | 0.252 ± 0.01 | 0.149 ± 0.0069 | 0.176 ± 0.012 | 0.408 ± 0.0048 | 0.355 ± 0.033 |
| CN(C)CCOC(=O)C(c1ccccc1)C1(O)CCCC1 (configuration not stated) [Cyclopentolate hydrochloride] | 0.219 ± 0.0068 | 0.29 ± 0.0093 | 0.27 ± 0.01 | 0.183 ± 0.014 | 0.19 ± 0.018 | 0.133 ± 0.0078 | 0.198 ± 0.013 | 0.334 ± 0.1 | 0.192 ± 0.021 | 0.231 ± 0.045 | 0.4313 ± 0.0024 | 0.316 ± 0.018 |
| CN(C)CC/C=C1\c2ccccc2CSc2ccccc21 [Dosulepin hydrochloride] | 0.168 ± 0.0019 | 0.208 ± 0.0074 | 0.309 ± 0.019 | 0.211 ± 0.0092 | 0.146 ± 0.0095 | 0.163 ± 0.0079 | 0.14 ± 0.0062 | 0.263 ± 0.0048 | 0.168 ± 0.015 | 0.202 ± 0.0032 | 0.413 ± 0.013 | 0.308 ± 0.0073 |
| C[C@]12CCC(=O)C=C1C=C[C@@H]1[C@@H]2CC[C@@]2(C)[C@H]1CC[C@@]21CCC(=O)O1 [Canrenone] | 0.129 ± 0.0013 | 0.139 ± 0.0075 | 0.097 ± 0.0013 | 0.131 ± 0.0077 | 0.0738 ± 0.0044 | 0.126 ± 0.0083 | 0.217 ± 0.055 | 0.227 ± 0.042 | 0.139 ± 0.011 | 0.174 ± 0.0092 | 0.363 ± 0.0069 | 0.144 ± 0.031 |
| CCCN[C@H]1CCc2nc(N)sc2C1 [Pramipexole dihydrochloride] | 0.237 ± 0.0095 | 0.289 ± 0.004 | 0.258 ± 0.0086 | 0.207 ± 0.015 | 0.191 ± 0.01 | 0.15 ± 0.0057 | 0.262 ± 0.068 | 0.334 ± 0.02 | 0.174 ± 0.013 | 0.209 ± 0.013 | 0.406 ± 0.013 | 0.363 ± 0.012 |
